Screening data: PubChem BioAssay, NMMLSC
Shown are actives, neighbours in structure and some others; about 1.9% of the full set was active somewhere.
Proteasome disasm = blocks ATP-dependent breakdown of the yeast 26S proteasome. anti-FLAG beads, GFP-proteasome disassembly, flow cytometry. inhibition of disassembly, % (no concentration beside the values). actives 0.2% (n = 24,000);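 active = inhibition of disassembly above about 33%, limit read from the data; inconclusive = likely self-fluorescent, control bead median signal at least 40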;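 also: plate controls were ATP control with full disassembly for no effect and ATP-gamma-S intact proteasomes for full effect; higher percent means more bead fluorescence retained so stronger block of disassembly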
Autofluor Jurkat = counter-screen for VLA-4 integrin: compound autofluorescence in Jurkat cells; flow cytometry; active compounds read high; 1 = vehicle-only cell background; actives 0.61% (n = 24,000); fluorescence ratio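 (tested at 10 µM compound in the well)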;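 active = fluorescence ratio above 2.44, which is 1 plus 3 SD of all ratios; inconclusive = signal too bright to measure linearly, ratio around 10 or more; inactive = fluorescence ratio below 2.44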;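 also: green fluorescence of cells measured with 488 nm excitation and 530 nm emission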
FPR binder = human FPR ligand, with FPRL1 counter-screen; P21462; FPR-expressing cells, fluorescent ligand binding, flow cytometry; inhibition, % (test concentration not listed); actives 0.74% (n = 24,000);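 also: 0% = buffer wells and 100% = receptor blocker peptide wells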
Target sequence (P21462 whole entry, looked up): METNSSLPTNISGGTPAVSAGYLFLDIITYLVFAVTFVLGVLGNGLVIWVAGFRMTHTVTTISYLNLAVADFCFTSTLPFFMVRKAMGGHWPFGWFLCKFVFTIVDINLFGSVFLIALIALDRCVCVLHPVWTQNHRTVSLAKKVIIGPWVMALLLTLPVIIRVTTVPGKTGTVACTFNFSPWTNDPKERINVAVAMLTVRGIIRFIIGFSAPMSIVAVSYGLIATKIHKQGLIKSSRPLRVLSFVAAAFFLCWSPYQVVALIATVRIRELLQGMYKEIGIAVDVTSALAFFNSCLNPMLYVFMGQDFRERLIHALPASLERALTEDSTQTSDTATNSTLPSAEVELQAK
VLA-4 agonist = allosterically activates the human VLA-4 integrin; AID 528; P13612; Jurkat cells, LDV-FITC binding, flow cytometry; activation, % at 10 µM (by protocol); 24,000 tested, under 10 active;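 active = fluorescent ligand binding to cells raised by more than 40% of the manganese-induced maximum; inconclusive = compound's own fluorescence above 85% of the ligand control signal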;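 also: 0% = ligand binding without compound and 100% = manganese-stimulated maximal binding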
VLA-4 antagonist = inhibitors of LDV-FITC ligand binding to Mn2+-activated human VLA-4 integrin; P13612; Jurkat cells, LDV-FITC binding with Mn2+, flow cytometry; 100% = Mn2+-driven binding gain fully reversed; inhibition, % at 10 µM (by protocol); actives 0.2% (n = 24,000); AID 529;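 active = inhibition above 50%; inconclusive = compound itself fluorescent, judged against control cell fluorescence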;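 also: 0% = Mn2+ stimulated cells lacking compound and 100% = ligand binding without Mn2+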
FPRL1 ligand = ligands of human FPRL1, also counter-screen for FPR ligands; actives 0.3% (n = 24,000); inhibition, % (no concentration beside the values); FPRL1-expressing cells, fluorescent ligand binding inhibition, flow cytometry; P25090;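 also: 0% = buffer alone and 100% = receptor blocker peptide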
Active calls of the source: *; ? = inconclusive; / = no result shown. Rule as the data show it, unless noted: active = inhibition above about 30%; inconclusive = no clear call, values can overlap the other calls; inactive = below that.

SMILES	Proteasome disasm	Autofluor Jurkat	FPR binder	VLA-4 agonist	VLA-4 antagonist	FPRL1 ligand
CCOC(=O)NC(CC(=O)O)c1ccc(OCC)cc1 (centres undefined)	-3.4	1	4.0	-18.0	28.0	4.4
Cc1ccc(NC(=O)C2CCCN(S(=O)(=O)c3cccs3)C2)cc1 (centres undefined)	-0.9	1.14	-4.6	-13.0	67.5*	10.6
COc1ccc2nc(NC(=O)C3CCCN(S(=O)(=O)c4cccc5nonc45)C3)sc2c1 (centres undefined)	31.7	2.57*	0.1	?	?	11.4
O=C(c1ccc(Cl)cc1)N(Cc1cccs1)C1CCS(=O)(=O)C1 (centres undefined)	-1.1	1.1	27.5	-3.5	-18.5	45.5*
CCOc1ccc(C(CC(=O)O)NC(=O)C23CC4CC(CC(C4)C2)C3)cc1 (centres undefined)	/	1	/	-20.0	111.0*	/
O=C(Nc1c(C(=O)O)oc2ccc(Br)cc12)c1ccccc1	2.1	1.01	12.4	2.0	-20.0	-9.3
O=C1CC(c2ccc(F)c(Br)c2)C2=C(CCCC2=O)N1 (centres undefined)	-0.4	0.96	3.1	0.0	-2.7	0.4
Cc1ccc(C2C3=C(CC(C)(C)CC3=O)Nc3[nH]c(=S)[nH]c(=O)c32)cc1 (centres undefined)	0.4	0.94	35.2*	7.0	-8.0	-3.0
CCSc1nnc(NC(=O)CSc2nnc(Cc3cccn3C)n2CCc2ccccc2)s1	-0.8	1.15	33.5*	-2.0	-2.0	-2.4
CCOC(=O)C1=C(C)N=c2s/c(=C\c3cccn3C)c(=O)n2C1c1cccc(OC)c1OC (centres undefined)	14.1	7.77*	-18.3	?	?	-23.0
CNc1nn(-c2cccc(Cl)c2)nc1N	?	8.09*	-8.6	?	?	90.3*
CN(C(=O)COC(=O)C1CCN(S(=O)(=O)c2cccs2)CC1)C1CCS(=O)(=O)C1 (centres undefined)	-2.2	1.07	-3.7	6.0	-19.0	-0.3
CCOC(=O)Cn1c(=O)oc2cc(S(=O)(=O)Nc3c(C)cc(C)cc3C)ccc21	0.1	6.02*	-10.3	?	?	-5.7
N#Cc1nn(-c2ccccc2)nc1N1CCCCC1	0.1	1.1	-4.7	-4.5	-2.0	6.5
CC(=O)C1=C(O)C(=O)N(Cc2ccco2)C1c1ccc(F)cc1 (centres undefined)	-0.1	1.1	-0.9	5.0	-16.5	6.7
O=C(C1=C(O)C(=O)N(CCOCCO)C1c1cccs1)c1cccs1 (centres undefined)	/	/	70.6*	/	/	28.5
Cc1ccccc1Cn1c(=O)c2c(nc3n2CCN3Cc2ccco2)n(C)c1=O	0.5	1.09	5.6	2.0	9.0	4.1
COc1ccc(Cl)cc1NC(=O)C1CSC(c2ccncc2)=N1 (centres undefined)	2.5	1.25	-3.9	?	?	-4.8
CNC(=O)N(C1=NCC(C)(C)S1)c1ccc(F)c(Cl)c1	-1.5	0.99	6.8	0.0	-9.0	0.1
COc1ccccc1C1/C(=C(/O)c2ccccc2)C(=O)C(=O)N1CC(C)C (centres undefined)	-0.8	1.06	63.0*	10.0	-18.0	-3.5
C=C(C)C1Cc2c(C)nn(-c3nc(C)cc(C)n3)c2C1 (centres undefined)	2.8	1	-5.9	-20.0	54.0*	-3.5
COc1ccc(N(CC(=O)NCc2cccnc2)S(=O)(=O)c2c(C)nn(C)c2C)cc1	0.8	0.93	-2.3	3.0	2.0	-1.5
CCC(=O)Nc1ccc(S(=O)(=O)N2CCc3ccccc3C2)cc1	0.7	1.02	5.6	-5.0	-4.0	1.8
CCCCOc1ccc(-c2nnn(CC(=O)NCc3ccco3)n2)cc1	-0.2	1.05	-8.1	3.5	-10.0	-3.2
S=C(NCC1CCCO1)n1nnc2ccccc21 (centres undefined)	-1.5	1.06	3.6	-6.0	-7.5	5.5
COc1ccc(S(=O)(=O)Nc2c(C)ccc3nsnc23)cc1OC	2.5	0.98	12.1	1.5	-9.0	8.3
COc1ccccc1C1/C(=C(/O)c2ccc(C)cc2)C(=O)C(=O)N1CC(C)O (centres undefined)	/	/	-9.9	/	/	1.0
Cc1nc(NCc2ccccn2)c2ccccc2n1	28.3	2.79*	-12.4	?	?	-17.6
CCCCC(=O)NC(Nc1nc(C2CC2)cs1)(C(=O)OCC)C(F)(F)F (centres undefined)	-0.2	1.04	0.9	-1.0	-9.0	-0.4
